MITF TRPM1 HTS: activators of MITF-driven TRPM1 promoter activity in SK-MEL-5 cells | SK-MEL-5 TRPM1-promoter luciferase, 24 h; % of positive control, neutral wells = 0 | activation, % at 12.5 µM | 300,000 tested, 0.75% active | AID 588334;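 active = mean activation of at least 80% with every replicate also reaching 80%; inconclusive = mean reaches 80% but some replicate falls short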
INS-1E GSIS act: GLuc luminescence reporter in INS-1E cells, primary screen for activators of glucose-dependent secretion of insulin; 370,000 tested, 0.61% active; INS-1E GLuc reporter insulin secretion, 2-3 h; activation, % at 16.6 µM;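 active = lowest replicate activation of at least 40%, so every replicate reaches that level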
Wnt act: activates Wnt/beta-catenin signaling in a reporter cell assay | activator, plate reader | activation, % at 9.35 µM | 300,000 tested, 1.2% active | AID 743398; in the data active = activation above about 30%, passing the limit was not always enough; inconclusive = no clear call, values can overlap the other calls
F508del corr: correctors of CFTR F508del function in bronchial epithelial cells. CFBE cells, YFP halide quenching; stimulated with forskolin plus potentiator P3; % fluorescence drop versus neutral controls. AID 720511. 350,000 tested, 0.36% active. activity (quench increase), % at 7.58 µM;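 active = mean added fluorescence quench of at least 8% versus neutral control, with both replicates also reaching 8%; inconclusive = only one of the mean or replicate conditions met; inactive = mean below 8% and not both replicates reaching 8%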;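 also: cells transiently co-express mutant CFTR-F508del with the halide-sensitive YFP; corrector assay measuring rescue of mutant channel to the surface after 24 h compound exposure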
Env fusion inh: blocks HIV Env-driven cell-cell fusion | inhibition, % at 12.3 µM | HeLa-JRFL Env/CEM21 cell fusion, luciferase | 360,000 tested, 1.1% active;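 active = mean replicate inhibition score of at least 50 and every replicate individually at or above 50; inconclusive = only one of the two criteria met; inactive = mean below 50 and not all replicates reaching 50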
Large screens that a line does not name were inactive; [ ] = remark or other dose. The list is not random: actives were taken first. Their share in the collection is about 2.7%.

COc1ccc(/C=C/C(=O)Nc2cc(=O)n(C)c(=O)n2C)cc1	none (no result: Wnt act, F508del corr)
CC(C)C(=O)Nc1ccc2c(c1)C(=O)N(C)[C@@H]1CC[C@@H](CC(=O)NCc3ccc(F)cc3)O[C@@H]1CO2	none (no result: MITF TRPM1 HTS, Wnt act)
COC(=O)c1ccccc1-c1ccc(/C=N/NC(=O)c2cc3ccccc3o2)o1	none (no result: Wnt act, F508del corr, Env fusion inh)
Cn1c(-c2ccc(F)c(F)c2)cc2onc(-c3ccccc3)c2c1=O	MITF TRPM1 HTS 115.6, Wnt act 64.5 (no result: INS-1E GSIS act)
CC(=O)N1CCN(C(=O)COC(=O)c2ccc(S(C)(=O)=O)cc2)CC1	INS-1E GSIS act 66.8
CC1(C)CC(NC(=O)c2ccccn2)CC(C)(C)N1O	Wnt act 56
N#C/C(=C/c1cc(Br)cs1)C(=O)NCC1CCCO1 (stereo not given)	none (no result: Wnt act, F508del corr, Env fusion inh)
COc1ccc(NC(=O)N(C)C[C@@H]2Oc3ncc(C#CCC(C)C)cc3C(=O)N([C@@H](C)CO)C[C@H]2C)cc1	none (no result: MITF TRPM1 HTS, Wnt act, Env fusion inh)
C[C@H](CO)N1C[C@H](C)[C@H](CN(C)S(=O)(=O)c2ccc(F)cc2)Oc2c(NC(=O)Nc3cccc4ccccc34)cccc2C1=O	none (no result: MITF TRPM1 HTS, INS-1E GSIS act, Wnt act)
O=C(c1ccc(S(=O)(=O)Cc2cc(F)ccc2F)c([N+](=O)[O-])c1)N1CCCC1	INS-1E GSIS act 75.6
CCN(CC)c1ncnc2ccc(Br)cc12	Env fusion inh 86.6 (no result: Wnt act, F508del corr)
O=C(c1cccc(Br)c1)c1coc2ccc(O)cc12	MITF TRPM1 HTS 90 (no result: Env fusion inh)
CCOC(=O)C(=O)Nc1ccc(S(=O)(=O)Nc2ncccn2)cc1	none (no result: Wnt act, F508del corr)
CCOC(=O)Cc1csc(NC(=O)c2cccc(OC)c2)n1	none (no result: MITF TRPM1 HTS, INS-1E GSIS act, F508del corr)
CCOC(=O)C(CC(=O)c1ccccc1)CC(=O)c1ccccc1	MITF TRPM1 HTS 87
C[C@H](CO)N1C[C@H](C)[C@@H](CN(C)C(=O)Nc2ccc3c(c2)OCO3)Oc2ccc(NC(=O)Nc3ccccc3)cc2CC1=O	none (no result: MITF TRPM1 HTS, Wnt act)
CCCS(=O)(=O)NC(=O)C1(C)CCN(C(=O)COc2ccc(Cl)cc2Cl)C1 (stereo not given)	Env fusion inh 56 (no result: MITF TRPM1 HTS)
CC(=O)Nc1ccc(Nc2nc(-c3sc(NC(C)=O)nc3C)cs2)cc1	none (no result: MITF TRPM1 HTS)
COc1ccc(-c2cc(-c3ccc(OC)cc3)[nH]n2)cc1	MITF TRPM1 HTS inconclusive, Wnt act 49 (no result: F508del corr)
CNC[C@H]1Oc2ccc(N(S(C)(=O)=O)S(C)(=O)=O)cc2C(=O)N(C)C[C@@H]1C	none (no result: MITF TRPM1 HTS, Wnt act, F508del corr, Env fusion inh)
Nc1nnc(SCc2nc3scc(-c4ccccc4)c3c(=O)[nH]2)s1	none
C[C@@H]1CN([C@H](C)CO)S(=O)(=O)c2ccc(-c3cccnc3)cc2O[C@@H]1CN(C)Cc1ccncc1	none (no result: MITF TRPM1 HTS, Wnt act)
CCCN1C[C@H](C)[C@@H](OC)CN(C)C(=O)c2cc(NS(C)(=O)=O)ccc2OC[C@H]1C	none (no result: MITF TRPM1 HTS, Wnt act)
CC(C)NC(=O)N1[C@H](CO)[C@@H]2c3ccccc3N(C(=O)C3CCCCC3)C[C@@H]21	none (no result: MITF TRPM1 HTS, Wnt act, Env fusion inh)
COc1ccc(-n2nnc3c(SCC(=O)N4CCCc5ccccc54)ncnc32)cc1	Wnt act 50
O=C(CCl)Oc1ccc2occ(C(=O)c3cccs3)c2c1	none (no result: Wnt act, F508del corr, Env fusion inh)
CCCCc1c(-c2cccc(OC)c2)ncn1CCc1ccccc1OC	INS-1E GSIS act 80.0 (no result: MITF TRPM1 HTS)
O=C(C[C@@H]1CC[C@@H]2[C@H](COC[C@@H](O)CN2Cc2ccc(F)cc2)O1)NCc1ccccc1Cl	none (no result: MITF TRPM1 HTS, Wnt act, Env fusion inh)
COc1ccc(NC(=O)Nc2ccc3c(c2)C(=O)N([C@H](C)CO)C[C@H](C)[C@@H](CN(C)C(=O)c2ccccc2)OCCCC[C@H](C)O3)cc1	none (no result: MITF TRPM1 HTS, Wnt act)
CC(OC(=O)CCCC(=O)Nc1ccc(F)cc1)C(=O)c1ccccc1 (stereo not given)	F508del corr 9.4
COc1cccc(/C=N/NC(=O)CC2C(=O)NN=C2C)c1O (stereo not given)	Env fusion inh 70 (no result: INS-1E GSIS act, Wnt act, F508del corr)
c1ccc(CSc2ncnc3c2oc2ccccc23)cc1	none (no result: INS-1E GSIS act, Wnt act, F508del corr, Env fusion inh)
O=[N+]([O-])c1cccc(N/N=C/c2ccc(N3CCOCC3)cc2)c1	MITF TRPM1 HTS 126.7
Cc1cc(C)cc(C(=O)NC(=S)Nc2ccc(-c3cc4ccccc4oc3=O)cc2)c1	INS-1E GSIS act 42 (no result: F508del corr)
O=C(N/N=C/c1ccc(Br)cc1)c1ccc(Br)o1	MITF TRPM1 HTS 103, Wnt act 56 (no result: F508del corr)
CC(C)Cc1nc2n[nH]c(N)c2c2c1COC(C)(C)C2	INS-1E GSIS act 80 (no result: Wnt act, F508del corr, Env fusion inh)
O=[N+]([O-])/C(=C\Nc1ccccc1)S(=O)(=O)c1ccccc1	INS-1E GSIS act 52.4 (no result: Wnt act, F508del corr, Env fusion inh)
CCOc1ccccc1C(=O)OCC(=O)NCc1ccc2c(c1)OCO2	INS-1E GSIS act 47
O=C(NCc1ccco1)c1ccc(Cn2c(=O)c3ccccc3n(Cc3ccc(Cl)cc3)c2=O)cc1	Env fusion inh 119 (no result: MITF TRPM1 HTS, INS-1E GSIS act, Wnt act, F508del corr)
CN(c1ncnc(N)c1[N+](=O)[O-])C1CCS(=O)(=O)C1 (stereo not given)	Env fusion inh 59
COc1ccc(/C=N/Nc2ccc(C(F)(F)F)cc2[N+](=O)[O-])cc1	INS-1E GSIS act 45 (no result: F508del corr)
O=C(NCC1CCCO1)c1ccc(COc2ccc(Cl)cc2)cc1 (stereo not given)	none
CNc1ccccc1C(C)(C)c1cc(-c2ccc(F)cc2)no1	Env fusion inh 66 (no result: Wnt act, F508del corr)
CC(C)CCOP(=O)(c1ccc(N(C)C)cc1)C(Nc1ccccc1)c1ccc(N(C)C)cc1 (stereo not given)	none
O=C(NC1CCCCC1)c1cc(-c2ccccc2Cl)on1	MITF TRPM1 HTS 109.7
CC(C)NC(=O)Nc1ccc2c(c1)C(=O)N([C@@H](C)CO)C[C@@H](C)[C@H](CN(C)S(=O)(=O)c1cn(C)cn1)OCCCC[C@@H](C)O2	none (no result: MITF TRPM1 HTS, Wnt act)
O=C(COn1nnc2ccccc21)NCC1CCCCC1	Wnt act 35.6 (no result: MITF TRPM1 HTS, INS-1E GSIS act, F508del corr)
CC(/C=N\NC(=O)Cn1c(C)nc2ccccc21)=C\c1ccccc1	Env fusion inh 85.7 (no result: INS-1E GSIS act, F508del corr)
COc1ccc(/C=C/C(=O)NC(=S)Nc2ccc(S(N)(=O)=O)cc2)cc1OC	INS-1E GSIS act 44
CCCC#Cc1cnc2c(c1)C(=O)N([C@H](C)CO)C[C@@H](C)[C@H](CN(C)C(=O)c1ccc3c(c1)OCO3)O2	none (no result: MITF TRPM1 HTS, Wnt act)
CCN(CC)S(=O)(=O)c1ccc(C(=O)Nc2cc3oc4ccccc4c3cc2OC)cc1	none (no result: Wnt act, F508del corr)
Cc1noc(C)c1S(=O)(=O)N(C)C[C@@H]1OCCCC[C@H](C)Oc2ccc(NC(=O)c3ccccc3)cc2C(=O)N([C@@H](C)CO)C[C@H]1C	none (no result: MITF TRPM1 HTS, Wnt act)
COC(=O)c1c2oc(c1C(=O)OC)C(=O)N[C@H](Cc1ccccc1)Cn1cc(nn1)[C@H](Cc1ccccc1)NC(=O)N[C@H](CO)CC2	none (no result: MITF TRPM1 HTS, INS-1E GSIS act, Wnt act)
CCC(C)(C)NC(=O)C(c1ccccc1F)N(Cc1ccco1)C(=O)c1csnn1 (stereo not given)	Env fusion inh 53 (no result: INS-1E GSIS act, Wnt act, F508del corr)
